From PubChem BioAssay (NCATS)
Records with an inconclusive call do not appear. Active and inactive are the calls of the source. Calls come from the whole dose curve; as a rule, active = well fitted curve in the direction sought with a large enough effect; inconclusive = small, poorly fitted or top-dose-only effect, or another doubt; inactive = no such curve, though single readings can be large; an effect the other way counts as inactive or inconclusive.

Test system: Tov112D
Assay: Primary qHTS to identify gynecologic anti-cancer compounds using libraries of approved drugs and bioactive compounds (AID 1345084); note: nearly all actives have a fitted effect of over 55% in size; for activity change, negative = cytotoxicity: % is set by controls: 0 for no effect and ±100 for the full control effect
Settings: Gynecologic cancer cell panel viability, ATPlite luminescence, 48 h; series mostly up to 57.5 µM
In short: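 Cells, 1,000 per well, were allowed to settle for 16 h at 37 C before compound addition. Five concentrations were tested for 48 h, and viability was read by ATPlite luminescence after 15 min at room temperature.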
Potency is the fitted concentration of half-maximal effect.

Row | SMILES | Potency | activity change, negative = cytotoxicity
1 | COc1ccc(C(=O)CC2(O)C(=O)Nc3c(Cl)ccc(Cl)c32)cc1 (configuration not stated) | 3.98 µM (active) | –
2 | Cc1nc(Nc2n[nH]c3c2CN(C(=O)N[C@H](CN(C)C)c2ccccc2)C3(C)C)c2sccc2n1 | 8.91 µM (active) | –
3 | COC(=O)Nc1nc2ccc(C(=O)c3ccc(F)cc3)cc2[nH]1 | 3.55 µM (active) | –
4 | CCN(CC)CCNC(=O)c1ccc2nc(-c3ccccc3)c(-c3ccc(CN4CCC(n5c(=O)[nH]c6ccccc65)CC4)cc3)nc2c1 | inactive | –
5 | CC(C)c1nn(-c2c(Cl)cccc2Cl)c2nc(Cc3ccc(OCCO)cc3)[nH]c(=O)c12 | 0.282 µM (active) | –
6 | COc1c(OCCCN2CCOCC2)ccc2c3n(c(=NC(=O)c4cnc(N)nc4)nc12)CCN3 | – | -17.3% [at 11.6 µM] (inactive)
7 | CC(C)(O)CCc1ccc(OCc2cc(-c3cccc(OC(F)F)c3)c3ncccc3c2)cc1 | inactive | –
8 | c1nc2nc(Nc3ccc(N4CCOCC4)cc3)nc(NC3CCCCC3)c2[nH]1 | inactive | –
9 | Nc1nc(NCCNc2ncc(-n3ccnc3)c(-c3ccc(Cl)cc3Cl)n2)ccc1[N+](=O)[O-] | inactive | –
10 | NCC(=O)Nc1ccc(-n2nc(C(F)(F)F)cc2-c2ccc3c(ccc4ccccc43)c2)cc1 | inactive | –
11 | CC(C)c1cnn2c(NCc3ccccc3)cc(N[C@@H](CO)[C@H](O)CO)nc12 | 3.16 µM (active) | –
12 | O=C(Nc1cc(C(F)(F)F)cc(C(F)(F)F)c1)c1cc(Cl)ccc1O | 3.55 µM (active) | –
13 | Cn1cc(-c2ccncc2)c(-c2ccc(OCc3ccc4ccccc4n3)cc2)n1 | inactive | –
14 | Cc1cnc(-c2cnc(NCCNc3ccc(C#N)cn3)nc2-c2ccc(Cl)cc2Cl)[nH]1 | inactive | –
15 | COc1cc2c(Oc3ccc4[nH]c(C)cc4c3F)ncnc2cc1OCCCN1CCCC1 | 12.6 µM (active) | –
16 | NC1(Cc2ccc(Cl)cc2)CCN(c2ncnc3[nH]ccc23)CC1 | inactive | –

Test system: not listed separately
Assay: qHTS assay to identify inhibitors of the type 1 interferon - major histocompatibility complex class I in skeletal muscle: Counter screen cell viability and HiBit confirmation (AID 1347412); note: nearly all actives have a fitted effect of over 60% in size
Settings: iHSKM muscle cells + IFN-b, HiBiT or CellTiter-Glo, 24 h; HiBiT
In short: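 Duplicate plates, pinned identically: one read for HiBiT-tagged endogenous HLA-B luminescence, the other for ATP-content viability via CellTiter Glo. Cells were genome-engineered human myoblasts given 4 ng/ml IFN-b; compounds 12-pt, 1:3 from 46 uM final; 24 hr exposure.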

Row | SMILES | Potency
17 | NC(=O)Nc1cc(-c2cccc(F)c2)sc1C(=O)N[C@H]1CCCNC1 | 1.76 µM (active)
18 | OCCCNc1cc(-c2ccnc(Nc3cccc(Cl)c3)n2)ccn1 | 0.125 µM (active)
19 | O=C(Nc1cn[nH]c1-c1nc2ccc(CN3CCOCC3)cc2[nH]1)NC1CC1 | 1.98 µM (active)
20 | Cc1cc(Nc2cc(CN3CCOCC3)c3nc(C)c(Cc4ccc(Cl)cc4F)n3n2)n[nH]1 | 3.52 µM (active)
21 | Cc1cc(Nc2nc(N[C@@H](C)c3ccc(F)cc3)c(C#N)cc2F)n[nH]1 | 2.22 µM (active)
22 | COc1ccc(F)c(F)c1C(=O)c1cnc(NC2CCN(S(C)(=O)=O)CC2)nc1N | 1.11 µM (active)
23 | Nc1ncnc2c1c(-c1cnc3[nH]ccc3c1)nn2C1CCCC1 | 2.22 µM (active)
24 | N#CCNC(=O)c1ccc(-c2ccnc(Nc3ccc(N4CCOCC4)cc3)n2)cc1 | 4.43 µM (active)
25 | COc1cccc2nc(-c3cccs3)nc(NN3C(=O)C=C(C)C3=O)c12 | 2.79 µM (active)
26 | Cc1ccc(C(=O)Nc2ccc(CN3CCN(C)CC3)c(C(F)(F)F)c2)cc1C#Cc1cnc2cccnn12 | 6.25 µM (active)
27 | CC[C@@]1(O)C(=O)OCc2c1cc1n(c2=O)Cc2cc3cc(O)ccc3nc2-1 | 2.79 µM (active)
28 | CC[C@@H]1C(=O)N(C)c2cnc(Nc3ccc(C(=O)NC4CCC(N5CCN(CC6CC6)CC5)CC4)cc3OC)nc2N1C(C)C (some centres not stated) | 6.25 µM (active)
29 | Cc1nc(Nc2n[nH]c3c2CN(C(=O)N[C@H](CN(C)C)c2ccccc2)C3(C)C)c2sccc2n1 | 0.0625 µM (active)
30 | COc1cccc2c(NCc3ccccc3)nc(-n3c(N)nc4ccccc43)nc12 | 12.5 µM (active)
31 | CC(C)c1nn(-c2c(Cl)cccc2Cl)c2nc(Cc3ccc(OCCO)cc3)[nH]c(=O)c12 | 0.0352 µM (active)
32 | c1nc2nc(Nc3ccc(N4CCOCC4)cc3)nc(NC3CCCCC3)c2[nH]1 | 6.25 µM (active)
33 | Nc1nc(NCCNc2ncc(-n3ccnc3)c(-c3ccc(Cl)cc3Cl)n2)ccc1[N+](=O)[O-] | 15.7 µM (active)
34 | CC(C)c1cnn2c(NCc3ccccc3)cc(N[C@@H](CO)[C@H](O)CO)nc12 | 0.157 µM (active)
35 | CNC(=O)c1cc(Oc2ccc(NC(=O)Nc3cc(C(C)(C)C)nn3-c3ccc4ncccc4c3)c(F)c2)ccn1 | 3.94 µM (active)
36 | O=C(Nc1cc(C(F)(F)F)cc(C(F)(F)F)c1)c1cc(Cl)ccc1O | 15.7 µM (active)
37 | COc1cc2c(Oc3ccc4[nH]c(C)cc4c3F)ncnc2cc1OCCCN1CCCC1 | 19.8 µM (active)
